# PubChem BioAssay (NCI)
# About 83,000 compounds went through this panel and 20% of them were active in at least one assay; those are over-represented in the sample as a whole.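 Cells were grown in 96-well plates and exposed to the test compound at a single concentration for 48 hours; results are reported as percent growth, with values below 10 considered active.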 A number with no mark means an inactive call. Calls of active or inactive are those of the source.
# What was measured:
# Assay in all cases: NCI-60 one-dose screen, 48 h (100 = growth as untreated, 0 = no growth, -100 = all killed)
# Conditions in all cases: 10 µM unless noted
# [1] = system: HCT-15 colon
# [2] = system: HT29 colon
# [3] = system: SNB-75 CNS
# [4] = system: SNB-19 CNS
# [5] = system: U251 CNS
# [6] = system: PC-3 prostate
# [7] = system: SK-MEL-5 melanoma
# [8] = system: UACC-62 melanoma
# [9] = system: SK-MEL-28 melanoma
# [10] = system: SK-MEL-2 melanoma
# [11] = system: EKVX NSCLC
# [12] = system: SN12C renal
# [13] = system: UO-31 renal
# [14] = system: TK-10 renal
# [15] = system: ACHN renal
# [16] = system: CAKI-1 renal
# [17] = system: A498 renal
# [18] = system: CCRF-CEM leukemia
# [19] = system: MOLT-4 leukemia
# [20] = system: LOX IMVI melanoma
SMILES,growth [1],growth [2],growth [3],growth [4],growth [5],growth [6],growth [7],growth [8],growth [9] [%],growth [10],growth [11],growth [12],growth [13],growth [14],growth [15],growth [16],growth [17],growth [18],growth [19],growth [20]
Cc1cc2oc(=O)cc(CP(=O)(O)O)c2cc1O,96%,106%,75.3%,93.6%,98.5%,94.9%,99.2%,90.7%,98.4,102%,97.1%,93.5%,70.4%,107%,101%,90.9%,80.8%,103%,104%,
C=C1C(=O)O[C@H]2[C@H]1CC/C(COC(=O)c1cc3cc(F)ccc3[nH]1)=C\CC[C@@]1(C)O[C@@H]21,-59.8% (active),-53.6% (active),-35.3% (active),-10.2% (active),-86% (active),-75.2% (active),-94.5% (active),-71.9% (active),,-69% (active),-78.1% (active),-42% (active),-88.1% (active),-94.9% (active),-88.5% (active),-90.8% (active),-40.2% (active),-31.9% (active),-16.2% (active),-87.2% (active)
CCN(CC)CCOc1nc2c3ccc(Cl)cc3nn2c2ccccc12,4.7% (active),15.2%,33.5%,24.2%,16.4%,34.1%,51.3%,9.05% (active),,72.5%,28.9%,19.9%,-13.2% (active),51%,8.93% (active),16.5%,-12.2% (active),30.6%,10.9%,-47.2% (active)
O=C(CCl)Nc1ccc2c(Nc3cc(O)ccc3Cl)ncnc2c1,-81.3% (active),-74.5% (active),-96.7% (active),-61.9% (active),-89.8% (active),-74.4% (active),-88.4% (active),-68.7% (active),,-76.5% (active),-53.8% (active),-83.4% (active),-92.9% (active),-66.9% (active),-98.3% (active),-86.1% (active),56.2%,-5.44% (active),-24.4% (active),-81.6% (active)
CC(C)CCC[C@@H](C)C1CCC2C3CCC4=C/C(=N/OCCN(C)C)CC[C@]4(C)C3CC[C@@]21C (stereo partly drawn),98.3%,78.7%,80.5%,86.5%,79.2%,57.1%,99.3%,84.9%,,83.7%,94.7%,92.6%,61.7%,70.4%,88.9%,79.9%,80.8%,26.6%,49.2%,57.8%
O=C(Cn1nnc2ccccc21)N/N=C/c1ccccc1F,106%,99.5%,95.2%,103%,97.1%,96%,102%,88.5%,,102%,106%,83.9%,87%,107%,106%,97.9%,85.5%,103%,104%,101%
CCCCSCC(=O)c1ccccc1,104%,92.2%,82.3%,98.1%,97.3%,81.5%,102%,102%,,85.2%,99%,103%,85%,,101%,94.4%,106%,91.9%,92.9%,101%
COc1ccc(C2=Nc3c/c(=C\c4c(O)[nH]c5cc(Cl)ccc45)ccc3=N2)cc1,55.8%,39.8%,41.6%,95.1%,74.3%,43.3%,60.7%,67.5%,,54.4%,80.7%,96.5%,58.6%,114%,76.9%,75.9%,68.5%,54.8%,83.9%,90.6%
COc1ccc(Nc2ncc(C(N)=O)c(NCCCNC(=O)C3CCC3)n2)cc1,82.1%,70.7%,49.7%,75.5%,56.3%,62.8%,88.3%,77.8%,94.2,51.8%,96.2%,30.9%,2.37% (active),34.4%,44.9%,34.7%,105%,43.7%,38.7%,
CN1CCCc2cc(/C=C3/SC(=S)N(CCc4ccc(O)cc4)C3=O)ccc21,56.7%,86.3%,74.1%,92.9%,94.4%,67.5%,92%,71.9%,,98%,93.7%,77.3%,52.4%,114%,87.3%,58.8%,73.5%,14.8%,51%,77.3%
CCCCC(=O)Nc1ncc(Cc2ccccc2Cl)s1,24.8%,11%,25.3%,48.7%,32%,68.8%,37.6%,32.4%,,55.8%,57.6%,42.4%,44.6%,62.8%,61.4%,37.8%,48.5%,57.3%,28.5%,40.2%
CN1C(=O)N(C)C2C1NC(=S)N2/N=C/C=C/c1ccccc1[N+](=O)[O-] (stereo not drawn),29%,2.85% (active),-5.19% (active),37%,20.2%,17.3%,11.8%,26.4%,,17%,43.6%,31.4%,44.6%,42.8%,30.7%,23%,10.8%,7.73% (active),27.8%,31.6%
COC(=O)c1c2c(c(C)[n+]([O-])c1C)C(=O)C=CC2=O,-64.8% (active),0.769% (active),-49.1% (active),-23.8% (active),-40.8% (active),3.6% (active),-98.5% (active),-72.8% (active),,-63.1% (active),98.3%,-87.7% (active),-64.8% (active),72.9%,-37.6% (active),2.19% (active),60.8%,0.622% (active),-1.84% (active),-86% (active)
COc1ccc(/C=C/C(=O)c2cc3c(N)c(C(=O)Nc4ccccc4C)sc3nc2C)cc1,15.2%,-27.6% (active),-0.543% (active),6.45% (active),9.39% (active),25%,17.7%,16.9%,,14.5%,43.3%,26.4%,40.4%,32%,38.7%,23.3%,16.7%,16.4%,27.6%,18.7%
O=C1NC(=O)c2c1c1c3ccccc3[nH]c1c1oc3cc(Br)ccc3c21,70.4%,76.9%,31.4%,72.8%,65.5%,42.3%,55.9%,48.5%,92.6,96.9%,69.9%,78.7%,36.9%,126%,55.2%,38.7%,26.5%,50.9%,40.4%,
CC(=O)Nc1c(Cl)cc(Cl)c2c1Cc1cc([N+](=O)[O-])ccc1-2,89.7%,81.4%,58%,99.8%,74.3%,81.2%,103%,102%,,105%,59.4%,80.3%,91.1%,99.4%,82.3%,84.5%,102%,89.7%,87%,76.8%
